Assay results taken from the supplement of paper PMC10849652.
Of roughly 7,900 targets only a part is listed; those with a hit were picked by preference. About 0.6% of all pairs of compound and target were hits. Unmarked numbers belong to inactive results.

Tests used:
Assay in all cases: log2 fold change, soluble protein after heating vs DMSO (PISA); higher = thermal stabilisation; K562 cells, 10 uM, 30 min; active = over 0.2 and 3.5 SD of the protein, either way, in both replicates (recomputed)
bafetinib = compound: Cc1ccc(NC(=O)c2ccc(CN3CC[C@H](N(C)C)C3)c(C(F)(F)F)c2)cc1Nc1nccc(-c2cncnc2)n1 [bafetinib]
How it was run: (§1)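 K562 cells at 2×10^6 cells/mL were given 10 μM compound for 30 min. Aliquots then went through 3 min of heating across 48°C-58°C, were pooled, and were extracted in PBS with 0.5% NP-40 at 4°C, and the supernatant after 21,000xg for 90 min was quantified by TMTpro 16plex LC-MS/MS with channel sums equalised. Thermal stability relative to control samples, from duplicates, is given as log2 fold change.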

[1] = compound: Cc1cccc(CC(=O)N2CCc3c2ccc(-c2cn(C)c4ncnc(N)c24)c3F)n1
How it was run: as §1

nilotinib = compound: Cc1cn(-c2cc(NC(=O)c3ccc(C)c(Nc4nccc(-c5cccnc5)n4)c3)cc(C(F)(F)F)c2)cn1 [nilotinib]
How it was run: as §1

[2] = compound: Cc1nc(Nc2n[nH]c3c2CN(C(=O)N[C@H](CN(C)C)c2ccccc2)C3(C)C)c2sccc2n1
How it was run: as §1

dasatinib = compound: Cc1nc(Nc2ncc(C(=O)Nc3c(C)cccc3Cl)s2)cc(N2CCN(CCO)CC2)n1 [dasatinib]
How it was run: as §1

[3] = compound: Cc1ncc(-c2ccnc(Nc3ccc(S(C)(=O)=O)cc3)n2)n1C(C)C
How it was run: as §1

[4] = compound: Cn1cc(-c2ccc3c(c2)CCN3C(=O)Cc2cccc(C(F)(F)F)c2)c2c(N)ncnc21
How it was run: as §1

[5] = compound: Cn1cc(-c2ccc3nnc(C(F)(F)c4ccc5ncccc5c4)n3n2)cn1
How it was run: as §1

tipifarnib = compound: Cn1cncc1[C@@](N)(c1ccc(Cl)cc1)c1ccc2c(c1)c(-c1cccc(Cl)c1)cc(=O)n2C [tipifarnib]
How it was run: as §1

mubritinib = compound: FC(F)(F)c1ccc(/C=C/c2nc(COc3ccc(CCCCn4ccnn4)cc3)co2)cc1 [mubritinib]
How it was run: as §1

[6] = compound: NC(=O)Nc1cc(-c2cccc(F)c2)sc1C(=O)N[C@H]1CCCNC1
How it was run: as §1

[7] = compound: NC(=O)c1cnc(N[C@@H]2CCCC[C@@H]2N)nc1Nc1cccc(-n2nccn2)c1
How it was run: as §1

[8] = compound: NC1(c2ccc(-c3nc4ccn5c(=O)[nH]nc5c4cc3-c3ccccc3)cc2)CCC1
How it was run: as §1

[9] = compound: NCC(=O)Nc1ccc(-n2nc(C(F)(F)F)cc2-c2ccc3c(ccc4ccccc43)c2)cc1
How it was run: as §1

entinostat = compound: Nc1ccccc1NC(=O)c1ccc(CNC(=O)OCc2cccnc2)cc1 [entinostat]
How it was run: as §1

vorinostat = compound: O=C(CCCCCCC(=O)Nc1ccccc1)NO [vorinostat]
How it was run: as §1

citarinostat = compound: O=C(CCCCCCNC(=O)c1cnc(N(c2ccccc2)c2ccccc2Cl)nc1)NO [citarinostat]
How it was run: as §1

silmitasertib = compound: O=C(O)c1ccc2c(c1)nc(Nc1cccc(Cl)c1)c1ccncc12 [silmitasertib]
How it was run: as §1

[10] = compound: O=C1NC(=O)C(c2cnc3ccccn23)=C1c1cn2c3c(cc(F)cc13)CN(C(=O)N1CCCCC1)CC2
How it was run: as §1

[11] = compound: c1cc(OCCN2CCCCC2)cc(-c2n[nH]c3ccc(-c4nnc[nH]4)cc23)c1
How it was run: as §1

UniProt Q9H3P2, sequence (Q9H3P2 whole entry, looked up): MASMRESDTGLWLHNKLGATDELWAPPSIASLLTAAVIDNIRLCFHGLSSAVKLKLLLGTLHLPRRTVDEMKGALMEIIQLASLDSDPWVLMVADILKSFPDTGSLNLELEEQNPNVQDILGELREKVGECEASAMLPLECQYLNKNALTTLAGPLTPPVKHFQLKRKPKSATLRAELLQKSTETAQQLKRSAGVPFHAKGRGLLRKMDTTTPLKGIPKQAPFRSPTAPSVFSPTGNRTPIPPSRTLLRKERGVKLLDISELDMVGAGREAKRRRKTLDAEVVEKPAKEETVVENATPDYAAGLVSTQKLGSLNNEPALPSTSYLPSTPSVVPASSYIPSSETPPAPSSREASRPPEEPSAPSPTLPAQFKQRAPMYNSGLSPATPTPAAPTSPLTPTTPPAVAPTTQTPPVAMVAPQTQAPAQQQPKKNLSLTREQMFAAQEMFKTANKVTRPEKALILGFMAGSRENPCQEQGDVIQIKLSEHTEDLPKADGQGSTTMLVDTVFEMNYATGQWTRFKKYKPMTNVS
UniProt Q8WX92, sequence (Q8WX92 whole entry, looked up): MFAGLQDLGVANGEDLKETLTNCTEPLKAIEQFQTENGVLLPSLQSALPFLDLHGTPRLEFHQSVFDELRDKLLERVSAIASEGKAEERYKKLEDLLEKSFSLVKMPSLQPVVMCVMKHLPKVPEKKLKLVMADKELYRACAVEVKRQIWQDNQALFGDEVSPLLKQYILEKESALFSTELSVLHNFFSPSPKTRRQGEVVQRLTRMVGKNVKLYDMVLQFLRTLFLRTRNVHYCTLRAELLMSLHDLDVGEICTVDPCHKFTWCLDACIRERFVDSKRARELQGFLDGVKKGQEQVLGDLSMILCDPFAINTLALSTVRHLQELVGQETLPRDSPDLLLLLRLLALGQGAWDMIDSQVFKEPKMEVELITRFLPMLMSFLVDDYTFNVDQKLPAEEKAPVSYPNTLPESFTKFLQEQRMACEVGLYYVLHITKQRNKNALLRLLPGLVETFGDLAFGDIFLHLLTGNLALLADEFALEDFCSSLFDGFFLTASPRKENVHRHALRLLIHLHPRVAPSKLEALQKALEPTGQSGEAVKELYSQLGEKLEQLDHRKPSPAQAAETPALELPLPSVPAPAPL
UniProt Q9HBL8, sequence (Q9HBL8 whole entry, looked up): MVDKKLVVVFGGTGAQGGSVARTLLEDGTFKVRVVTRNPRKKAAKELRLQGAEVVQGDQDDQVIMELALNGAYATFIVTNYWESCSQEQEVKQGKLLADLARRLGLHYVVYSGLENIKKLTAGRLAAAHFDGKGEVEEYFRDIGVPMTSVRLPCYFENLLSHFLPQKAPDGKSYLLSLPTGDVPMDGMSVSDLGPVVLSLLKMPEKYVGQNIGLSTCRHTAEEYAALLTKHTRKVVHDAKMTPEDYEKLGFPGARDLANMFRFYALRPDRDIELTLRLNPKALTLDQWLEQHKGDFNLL
UniProt P03891, sequence (P03891 whole entry, looked up): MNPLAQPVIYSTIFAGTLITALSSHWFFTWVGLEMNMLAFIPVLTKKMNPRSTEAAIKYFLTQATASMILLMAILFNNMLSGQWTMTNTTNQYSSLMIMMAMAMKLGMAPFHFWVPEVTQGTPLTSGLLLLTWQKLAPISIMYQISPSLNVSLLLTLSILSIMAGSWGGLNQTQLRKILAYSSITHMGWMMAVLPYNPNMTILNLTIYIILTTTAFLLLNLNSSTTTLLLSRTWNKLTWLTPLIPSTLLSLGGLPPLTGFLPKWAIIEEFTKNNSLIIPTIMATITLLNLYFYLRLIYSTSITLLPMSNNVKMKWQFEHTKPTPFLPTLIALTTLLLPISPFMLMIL
UniProt O43913, sequence (O43913 whole entry, looked up): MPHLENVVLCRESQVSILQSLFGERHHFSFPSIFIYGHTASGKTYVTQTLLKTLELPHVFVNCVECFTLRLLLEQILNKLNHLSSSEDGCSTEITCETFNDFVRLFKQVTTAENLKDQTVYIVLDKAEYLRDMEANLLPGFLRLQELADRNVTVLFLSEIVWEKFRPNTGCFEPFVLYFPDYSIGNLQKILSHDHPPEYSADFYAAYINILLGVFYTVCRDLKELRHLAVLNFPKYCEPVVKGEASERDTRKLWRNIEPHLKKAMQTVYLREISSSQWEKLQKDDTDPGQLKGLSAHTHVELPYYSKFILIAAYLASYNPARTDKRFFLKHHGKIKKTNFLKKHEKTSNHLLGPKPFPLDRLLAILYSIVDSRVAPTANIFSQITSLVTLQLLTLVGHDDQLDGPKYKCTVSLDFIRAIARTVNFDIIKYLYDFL
UniProt P15531, sequence (P15531 whole entry, looked up): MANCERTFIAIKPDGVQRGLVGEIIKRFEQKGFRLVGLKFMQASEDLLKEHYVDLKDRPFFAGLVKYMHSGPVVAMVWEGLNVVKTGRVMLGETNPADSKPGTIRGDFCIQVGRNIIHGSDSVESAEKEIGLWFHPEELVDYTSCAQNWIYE
UniProt O60361, sequence (O60361 whole entry, looked up): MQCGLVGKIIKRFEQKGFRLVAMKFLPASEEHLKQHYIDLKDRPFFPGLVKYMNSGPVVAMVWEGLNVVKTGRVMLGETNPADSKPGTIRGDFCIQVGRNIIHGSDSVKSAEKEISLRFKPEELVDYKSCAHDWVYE
UniProt Q9UH92, sequence (Q9UH92 whole entry, looked up): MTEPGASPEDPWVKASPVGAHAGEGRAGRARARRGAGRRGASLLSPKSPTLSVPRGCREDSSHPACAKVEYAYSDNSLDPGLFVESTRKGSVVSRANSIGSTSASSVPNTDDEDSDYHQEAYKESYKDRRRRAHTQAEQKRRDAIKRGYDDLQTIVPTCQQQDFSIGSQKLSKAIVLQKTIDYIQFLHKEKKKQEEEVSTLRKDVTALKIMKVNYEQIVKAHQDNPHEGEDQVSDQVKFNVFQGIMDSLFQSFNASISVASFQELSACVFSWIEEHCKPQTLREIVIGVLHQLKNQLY
UniProt P25208, sequence (P25208 whole entry, looked up): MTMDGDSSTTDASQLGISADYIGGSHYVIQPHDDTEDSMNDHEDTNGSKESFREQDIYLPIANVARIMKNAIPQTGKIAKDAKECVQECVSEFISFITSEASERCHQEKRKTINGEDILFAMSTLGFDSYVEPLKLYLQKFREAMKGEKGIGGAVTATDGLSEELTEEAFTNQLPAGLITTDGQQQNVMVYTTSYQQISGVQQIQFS
UniProt Q12986, sequence (Q12986 whole entry, looked up): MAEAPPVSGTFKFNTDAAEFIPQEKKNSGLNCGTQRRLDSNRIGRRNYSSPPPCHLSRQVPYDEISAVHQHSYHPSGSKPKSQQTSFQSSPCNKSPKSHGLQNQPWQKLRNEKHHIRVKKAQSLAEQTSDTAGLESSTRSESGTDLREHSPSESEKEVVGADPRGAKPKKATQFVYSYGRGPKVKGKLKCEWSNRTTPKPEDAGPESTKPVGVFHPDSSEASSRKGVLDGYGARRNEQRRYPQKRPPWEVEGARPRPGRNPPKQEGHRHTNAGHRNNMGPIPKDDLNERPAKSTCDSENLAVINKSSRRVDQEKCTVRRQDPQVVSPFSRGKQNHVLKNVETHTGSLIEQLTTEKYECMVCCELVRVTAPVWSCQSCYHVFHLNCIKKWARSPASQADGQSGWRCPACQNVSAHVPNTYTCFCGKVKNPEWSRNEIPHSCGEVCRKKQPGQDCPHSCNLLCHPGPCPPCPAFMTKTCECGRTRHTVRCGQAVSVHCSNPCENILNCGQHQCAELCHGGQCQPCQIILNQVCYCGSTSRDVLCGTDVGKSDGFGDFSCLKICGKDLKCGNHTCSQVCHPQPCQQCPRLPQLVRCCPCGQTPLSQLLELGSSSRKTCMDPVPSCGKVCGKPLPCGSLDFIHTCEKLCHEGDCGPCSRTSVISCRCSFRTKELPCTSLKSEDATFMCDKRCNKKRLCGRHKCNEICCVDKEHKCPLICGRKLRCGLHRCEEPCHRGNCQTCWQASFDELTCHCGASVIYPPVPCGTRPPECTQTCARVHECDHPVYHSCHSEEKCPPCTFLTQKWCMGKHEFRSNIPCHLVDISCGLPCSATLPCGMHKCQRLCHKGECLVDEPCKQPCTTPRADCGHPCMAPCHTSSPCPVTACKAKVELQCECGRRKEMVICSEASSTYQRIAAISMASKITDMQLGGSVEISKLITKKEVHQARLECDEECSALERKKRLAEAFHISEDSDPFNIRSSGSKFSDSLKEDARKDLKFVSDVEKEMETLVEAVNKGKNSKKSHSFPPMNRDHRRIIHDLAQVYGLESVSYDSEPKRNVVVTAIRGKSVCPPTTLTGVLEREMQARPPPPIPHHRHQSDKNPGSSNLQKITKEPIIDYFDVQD
UniProt P49757, sequence (P49757 whole entry, looked up): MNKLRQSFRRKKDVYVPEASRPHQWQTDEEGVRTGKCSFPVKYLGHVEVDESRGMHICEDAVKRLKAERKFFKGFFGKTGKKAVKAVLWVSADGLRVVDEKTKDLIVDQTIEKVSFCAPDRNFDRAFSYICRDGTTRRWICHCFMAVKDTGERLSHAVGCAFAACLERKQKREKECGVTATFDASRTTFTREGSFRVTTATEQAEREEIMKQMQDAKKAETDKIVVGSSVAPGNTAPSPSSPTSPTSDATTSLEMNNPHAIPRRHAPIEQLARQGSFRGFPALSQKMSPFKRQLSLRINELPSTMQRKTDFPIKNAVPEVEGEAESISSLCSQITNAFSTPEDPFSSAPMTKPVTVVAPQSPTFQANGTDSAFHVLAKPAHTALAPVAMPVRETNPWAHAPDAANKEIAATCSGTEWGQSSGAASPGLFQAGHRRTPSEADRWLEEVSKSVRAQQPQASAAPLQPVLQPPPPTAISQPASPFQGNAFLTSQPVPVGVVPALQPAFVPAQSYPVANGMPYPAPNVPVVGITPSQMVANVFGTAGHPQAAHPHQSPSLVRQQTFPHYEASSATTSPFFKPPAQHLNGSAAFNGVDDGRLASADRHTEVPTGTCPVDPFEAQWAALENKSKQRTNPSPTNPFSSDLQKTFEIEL

Target	log2 fold change (bafetinib)	log2 fold change [1]	log2 fold change (nilotinib)	log2 fold change [2]	log2 fold change (dasatinib)	log2 fold change [3]	log2 fold change [4]	log2 fold change [5]	log2 fold change (tipifarnib)	log2 fold change (mubritinib)	log2 fold change [6]	log2 fold change [7]	log2 fold change [8]	log2 fold change [9]	log2 fold change (entinostat)	log2 fold change (vorinostat)	log2 fold change (citarinostat)	log2 fold change (silmitasertib)	log2 fold change [10]	log2 fold change [11]
NFX1 (UniProt Q12986)	-0.044	-0.026	-0.042	0.075	0.085	-0.011	0.07	-0.15	0.131	-0.096	0.157	0.008	0.659 (active)	0.045	0.014	-0.016	-0.033	-0.006	-0.018	-0.019
NELFB isoform 2 (UniProt Q8WX92)	-0.088	0.046	-0.135	-0.123	-0.189	0.05	0.032	0.014	-0.081	0.03	-0.021	-0.016	-0.074	-0.107	0.062	0.059	0.102	0.021	-0.086	-0.001
NME1 isoform 2 (UniProt P15531)	0.011	-0.175	-0.115	0.182	-0.286	-0.003	0.088	-0.013	0.06	-0.103	0.012	-0.017	-0.003	-0.003	-0.064	0.103	-0.089	-0.138	-0.089	-0.253
NUMB (UniProt P49757)	-0.013	0.022	-0.05	-0.078	0.017	-0.12	0.063	-0.008	0.059	-0.053	-0.088	-0.022	-0.002	-0.003	-0.041	0.037	0.009	0.007	-0.097	-0.032
MTOR (UniProt P42345)	-0.018	0.014	-0.158	0.068	-0.166	-0.069	0.004	0.037	-0.12	0.068	-0.016	-0.102	-0.315 (active)	-0.111	0.042	0.049	0.035	0.102	-0.065	-0.004
NELFA (UniProt Q9H3P2)	-0.145	0.027	0.032	-0.311	-0.112	-0.152	0.015	0.018	-0.141	-0.034	0.038	-0.016	0.142	-0.245	0.002	0.061	-0.169	0.065	-0.183	0.002
NMRAL1 (UniProt Q9HBL8)	0.806 (active)	-0.026	1.29 (active)	0.024	-0.071	-0.018	0.031	0.962 (active)	-0.035	-0.145	0.391	1.06 (active)	0.717	-0.16	-0.052	-0.139	-0.151	0.018	-0.005	0.374
NNMT (UniProt P40261)	-0.038	0.068	0.015	0.005	0.037	-0.021	0.052		-0.002	0.094	0.013	-0.04	-0.179	-0.037	-0.056	0.128	-0.023	0.013	-0.042	0.139
NA, A0A2R8Y3M9	-0.605	0.19	0.035	-0.091	-0.013	0.31	0.503	-0.117	0.08		-0.104	-0.17			-0.011	0.372				
NME2P1 (UniProt O60361)	0.058	0.059	-0.236	-0.014		-0.107	-0.081	-0.013	-0.055	0.073	0.07	-0.146	-0.124	-0.306	-0.01	0.036	-0.114	0.048	-0.011	-0.161
ORC5 (UniProt O43913)	0.01	0.027	0.133	-0.001	-0.231	-0.114	0.067	0.044	0.031	0.045	-0.322	-0.188	-0.253	-0.058	-0.101	0.139	0.039	-0.072		-0.004
MLX (UniProt Q9UH92)	-0.022	0.094	-0.11	-0.01	0.008	-0.11	-0.054	-0.097	-0.122	-0.061	0.144	-0.115	-0.177		0.005	0.095	0.139	-0.091	-0.086	-0.175
NAP1L1 (UniProt B7Z9C2)	-0.11	-0.249	-0.011	-0.002	-0.347	-0.043				0.049		-0.124	0.028	0.064		0.23	0.068	0.001		0.179
NFYB (UniProt P25208)	-0.086	-0.006	0.074	-0.067	0.124	0.034	-0.012	-0.06	-0.019	0.127	-0.022	0.102	-0.074	0.069	-0.001	-0.038	-0.006	0.043		0.033
MT-ND2 (UniProt P03891)	0	-0.173	-0.006	0.018	-0.459 (active)	-0.171	0.279	0.11	0.383	-0.01		0.146	-0.128	0.036		0.036		-0.01		
MRPS16 (UniProt Q9Y3D3)	0.192	0.151	-0.187	0.009		-0.053	0.049	0.092	-0.094	0.16	0.026	-0.04	-0.079	-0.05	0.075	0.133	0.057	-0.063	-0.016	-0.036
